Among the data in ChEMBL document CHEMBL3988442, “University of Dundee, Small-Polar-MMV Screening Library” (2021) are Percent Effect values, retold here.

Each structure is given as a SMILES string. Out of some 69,000 compounds screened, about 420 (0.61%) showed an effect of 50% or more. Only a selection was taken, and strong results are over-represented in it overall.

In this experiment the target is T1, Histidine--tRNA ligase (Leishmania infantum) (UniProt A4I591).
T1 sequence (whole entry): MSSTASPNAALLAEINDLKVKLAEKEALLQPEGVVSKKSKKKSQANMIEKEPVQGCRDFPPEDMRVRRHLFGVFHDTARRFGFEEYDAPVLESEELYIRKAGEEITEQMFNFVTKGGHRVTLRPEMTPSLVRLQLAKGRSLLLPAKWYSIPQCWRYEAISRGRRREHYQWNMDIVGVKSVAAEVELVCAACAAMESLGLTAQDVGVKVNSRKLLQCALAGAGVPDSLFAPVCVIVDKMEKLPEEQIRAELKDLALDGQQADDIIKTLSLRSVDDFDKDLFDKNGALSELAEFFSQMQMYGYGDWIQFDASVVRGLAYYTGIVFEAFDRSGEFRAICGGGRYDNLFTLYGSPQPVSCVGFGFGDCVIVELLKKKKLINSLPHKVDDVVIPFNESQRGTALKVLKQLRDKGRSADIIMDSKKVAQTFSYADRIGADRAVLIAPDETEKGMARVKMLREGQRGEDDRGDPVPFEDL
The experiment is described as follows: Leishmania infantum Histidine tRNA synthetase (LdHisRS). Type of experiment: functional. On the set-up: scale not given: in the data most compounds retested in dose-response had high values. Particulars: 30 µM.
For the compound `CCC[C@@H]1CN(C(=O)c2ccccc2-c2ccccc2)C[C@H]1N(C)C`, the Percent Effect was 8.57%.
As to `COc1cccc(SCCCn2cnc3c(N)ncnc32)c1`, the Percent Effect was determined as 4.08%.
`Cc1cccc(CN2C[C@@H]3CN(C(=O)NC(C)C)C[C@@H]3C2=O)c1`: the Percent Effect worked out at 12.3%.
Next, `Cc1nnc(NC(=O)CN2CCc3nn(C)c(=O)cc3C2)s1`: 9.62%; `COc1ccc(NC(=O)N2CCCC2c2ccncc2)cn1` (stereo not given): 13.2%; `Cn1nc2c(cc1=O)CN(c1nc3ccccc3s1)CC2`: 90.9%.
In the case of `O=C(c1ccncc1)N1C[C@@H]2CCN(c3cccnc3)C[C@@H]2C1`, the Percent Effect amounted to 23.5%.
Regarding `Cc1noc([C@H]2COC[C@H]3CN(C(=O)Cc4ccc(F)cc4)C[C@H]32)n1`, the Percent Effect was found to be 9.62%.
Take `COCCN1CC[C@H]2CN(Cc3ccc(C)s3)C[C@@H]2C1=O`: the Percent Effect is 7.69%.
To `COc1cc(N2C[C@H](C(=O)NC3CC3)[C@@H]3CCO[C@@H]3C2)ncn1` belongs 3.23%.
Next, `O=C(Cn1ccnc1)N1C[C@@H]2CC[C@H](Oc3cccc(F)c3)[C@@H]2C1`: 7.29%; `Cc1ccccc1N1CCN(c2nc(N(C)C)nc3c2CCNC3)CC1`: 58.6%.
Next, `O=C(NC[C@H]1CC[C@H](c2nnc(-c3cccnc3)o2)CC1)C1CC1`: -19.9%.
Consider `CCN(C(=O)c1nc2c(s1)CCCN2Cc1ccccc1)C(C)C`, for which the Percent Effect was determined as 74.4%.
Next, `CCCSCC(=O)N1C[C@H]2CC[C@@H]1CN(c1ncccn1)C2`: 4.17%; `C[C@@H]1C(=O)NC[C@H]2CN(Cc3ccc4c(c3)OCO4)C[C@H]21`: 15.6%; `Cc1noc([C@H]2C[C@H]3OCC[C@H]3N(S(=O)(=O)C3CC3)C2)n1`: 13.3%.
To `CCN(CC)C(CNC(=O)c1ccc(S(C)(=O)=O)cc1)c1ccco1` (stereo not given) belongs 19.2%.
To `CCCn1nc2c(cc1=O)CN(C(C)C(=O)Nc1nccs1)CC2` (stereo not given) belongs 17.9%.
With `Fc1cnc(N2CC[C@@H]3OC(COCc4cccnc4)CC[C@@H]32)nc1` (stereo not given in full), the Percent Effect amounted to 5.26%.
To `Cc1ccc(NS(=O)(=O)c2cnn(Cc3ccccc3)c2)c(C(=O)O)c1` belongs 23.9%; to `Cc1noc(CNc2c(N3CCCC3)cccc2N2CCCC2)n1`, 6.67%.
Next, `O=C(Nc1ccc2c(ccn2CCN2CCOCC2)c1)c1ccncc1`: 25.7%; `CC(C)C1CCCN1C(=O)Nc1ccc(=O)n(C)c1` (stereo not given): 119%; `Nc1cc(N2CCCC(COc3ccc(F)cc3)C2)ncn1` (stereo not given): 28.9%.
To `c1csc(N2CCCN(c3ncnc4sccc34)CC2)n1` belongs 22.4%; to `COCCN(Cc1ccoc1)C(=O)c1ccccn1`, 16.4%; to `CCOc1cc(N2CCN(C(=O)c3ccc(OC)cc3)CC2)nc(C)n1`, 5.98%.
Take `CCc1cc(N[C@@H]2C[C@H]3CC[C@@H]2C3)n2nccc2n1`: the Percent Effect turned out to be 25.7%.
To `CCc1oc(C(=O)N2CC[C@H]3CC[C@@H](C2)N3)cc1CN(CC)CC` belongs 12.6%; to `CC(C(=O)NCc1ccc(N2CCNC(=O)C2)cc1)n1cncn1` (stereo not given), 52%.
Next, `Cc1cccc(CN2C(=O)CC[C@@H]3[C@H]2CCN3Cc2cccnc2)n1`: 29.4%; `O=C([C@@H]1CC[C@@H]2[C@@H](CCN2Cc2cccs2)O1)N1CCCCO1`: 17.1%; `Cc1nnc(NCc2cccnc2N(C)C)c(C#N)c1C`: 15.4%.
Next, `Cc1c(Cl)cccc1NC(=O)Cn1cc(C(=O)O)ccc1=O`: 55%; `CN(C)C(=O)N1CC2(CCOCC2)c2cc(NS(=O)(=O)C3CC3)ccc21`: 15.4%; `CC(=O)N1[C@H](Cn2cncn2)C[C@@H]2CN(C(=O)c3ccoc3)CC[C@@H]21`: 13.5%.
For the compound `Cc1csc(CN2CC[C@H]3C[C@@H](c4noc(C)n4)O[C@@H]3C2)n1`, the Percent Effect is 12.9%.
Regarding `Cc1occc1C(=O)N1C[C@@H]2[C@@H](C1)OCC(=O)N2Cc1cccnc1`, the Percent Effect was found to be 11.5%.
On to `Cc1nc(-c2ccc(CC(=O)N3CCN(C(=O)C4CC4)CC3)cc2)cs1`, for which the Percent Effect worked out at 21.2%.
Next, `O=C1N(CC2CC2)CCC12CCN(c1ncccn1)CC2`: 24.4%; `CNc1nc2c(s1)C(c1ccc(Cl)cc1Cl)CC(=O)N2` (stereo not given): 62.5%; `CCn1ncnc1C1CC(=O)NCc2nc(N3CCOCC3)sc21` (stereo not given): 25.3%.
As to `Cc1noc(C)c1C(=O)N1CCC(Nc2cccnn2)CC1`, the Percent Effect was determined as 60.5%.
To `CC(C)NC(=O)[C@H]1C[C@@H]2[C@@H](C1)OCCN2Cc1ccco1` belongs 5.56%.
To `O=C(c1ncccn1)N1C[C@H]2CCC[C@@]2(COCc2cccnc2)C1` belongs -3.92%.
Next, `O=C1C[C@H]2CC[C@@H](CN1)N2C(=O)CCc1ccccc1`: 8.39%.
`COCCN1C[C@@H]2CN(c3cnccn3)C[C@@H]2C1=O`: the Percent Effect turned out to be 16%.
Next, `CC(C)N(C(=O)Cn1c(-c2ccco2)cc2cccnc21)C(C)C`: 20.1%.
To `O=C([C@H]1C[C@H]2OCC[C@H]2N(Cc2ccco2)C1)N1CCCO1` belongs 22.2%; to `COc1cccc(CNc2cc(C)nc(-c3ccncc3)n2)c1OC`, 52%; to `O=C(NCCNc1ncccn1)c1ccc(Br)cc1`, 18.4%.
Next, `O=C(O)[C@@]12CN(c3cnccn3)C[C@@H]1CN(C1CCCC1)C2`: 21%; `CN(C)CCN1CCO[C@@H]2CN(C(=O)Cc3ccsc3)CC[C@@H]2C1`: 10%.
As to `CN1C(=O)[C@H]2CC[C@@H]1CN(C(=O)c1nnc3n1CCCCC3)C2`, the Percent Effect amounted to 17.8%.
